# This excerpt belongs to a sample that is enriched for hits.
# Tg IFNy HTS: blocks Toxoplasma gondii growth in the presence of IFN-gamma. activity change, negative = inhibition, % (concentration not given with the values). Toxoplasma gondii growth in IFN-gamma-treated host cells; hits give low values. hit rate 3.8% among 69,000. AID 1259416; in the data active means activity change below about -70%, passing the limit was not always enough;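 further: host cells are HeLa cells infected with Toxoplasma gondii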
# Active calls of the source: *; i = inactive.
SMILES,Tg IFNy HTS
CCOc1ccc(C2c3[nH]c4ccccc4c3CCN2C(=O)c2ccc(F)cc2)cc1 (centres undefined),-88.7*
O=C(O/N=C1/C(=O)c2ccccc2-c2ccccc21)c1ccccc1,-103.1*
Cc1ccc(OCCN(C)C)c(NC(=O)c2noc3c2CC(C(C)(C)C)CC3)c1 (centres undefined),-73.7*
Cc1nc(CN2CCCn3nnc(COCCO)c3C2)cs1,-4.9
COc1cccc(-c2nc3c(s2)CN(S(=O)(=O)c2ccc(CC(C)C)cc2)CC3)c1,-17.4
CC(=O)Nc1ccc(NC(=O)c2nc(-c3ccc(C)cc3)n3c2CCCCC3)cn1,-98.7*
CC1c2ccsc2CCN1Cc1ccccc1-n1cccn1 (centres undefined),-14.9
O=C(NCCc1ccc(Cl)cc1)C(c1ccccc1)c1ccccc1,-10.8
Cc1nn(CC(=O)NCCN2CCOCC2)c(=O)c2nc(-c3ccccc3)sc12,6.7
CC(C)C(=O)NCCc1csc(-c2ccc(F)cc2)n1,103.9
COc1cc([C@@H]2c3cc4c(cc3C(O[C@@H]3O[C@@H]5CO[C@@H](c6cccs6)OC5[C@H](O)[C@H]3O)C3COC(=O)[C@@H]32)OCO4)cc(OC)c1O (some centres undefined),-80.4*
OC1(c2cccnc2)CCN(c2ncc(-c3cccs3)c(-c3cccnc3)n2)CC1,70.3
CCCCCCn1c(=O)c2c(ncn2C)n(C)c1=O,15.8
O=C(NCCc1csc(-c2ccc(C(F)(F)F)cc2)n1)c1ccccc1F,i
Cc1ccc(CNC(=O)Cn2ncc3c(N4CCCCC4)ncnc32)cc1,-102.9*
Cc1oc(-c2cccc(Oc3ccccc3)c2)nc1CN1CCN(c2ccccc2O)CC1,18.3
COc1ccccc1CNC(=O)CCC1Nc2c3ccccc3nc(=S)n2C1=O (centres undefined),4.8
CCOc1ccccc1NC(=O)c1nc(Nc2ccc(Cl)cc2)c2ccccc2n1,-64.1
O=C(NCc1ccccc1)c1c(O)c2ccccc2n(-c2ccccc2)c1=O,46.5
Cc1nc(-c2ccccc2)nc2c1CCN(CC1CCOC1)CC2 (centres undefined),-3.0
COC(=O)C1CC23C=CNC4CCC5(c6ccccc6NC15C2C)C43 (centres undefined),-85.5*
COc1ccccc1CN(CCCn1ccnc1)Cc1ccc(F)c(F)c1,-42.3
CC(NC(=O)Cc1nc2ccccc2[nH]1)c1ccc(O)c(F)c1 (centres undefined),-4.3
Cc1oc(-c2ccccc2)nc1CN1C(=O)CSc2ccc(S(=O)(=O)N3CCOCC3)cc21,-44.1
CN(C)C(=O)c1ccc2ncnc(N3CCCC3)c2c1,6.7
SMILES,Tg IFNy HTS
c1ccc(O[C@H]2CN(c3ncccn3)[C@H]3CCCO[C@@H]23)nc1,-20.5
O=C(Nc1cccc(N2CCCCS2(=O)=O)c1)c1cc(-c2cccc(F)c2)no1,-7.1
Cc1nc(CCNC(=O)[C@H]2CCCN2S(=O)(=O)c2ccc(F)cc2)cs1,-3.1
CC(=O)Nc1ccc(-c2nccn2CCc2cccc(F)c2)cc1,-45.5
CCC1CCC(C(=O)NCc2nc(Cc3ccccc3)n[nH]2)CC1 (centres undefined),-4.6
C[C@H]1CN([C@@H](C)CO)C(=O)c2cc(C#CC3(O)CCCC3)cnc2O[C@@H]1CN(C)S(=O)(=O)c1cccc(F)c1,-112.0*
Cc1nc2ncccn2c1C(=O)N1CCCC(C(=O)c2ccc3c4c(cccc24)CC3)C1 (centres undefined),-0.8
C[C@@H]1CN([C@@H](C)CO)C(=O)c2cc(NS(=O)(=O)c3ccc(Cl)cc3)ccc2O[C@@H](C)CCCCO[C@H]1CN(C)Cc1ccncc1,-11.6
COc1ccc(S(=O)(=O)Nc2ccc3c(c2)C(=O)N([C@H](C)CO)C[C@H](C)[C@@H](CN(C)Cc2ccc(C(F)(F)F)cc2)OCCCC[C@H](C)O3)cc1,6.1
Cc1ccc(-n2nc3ccc(NC(=O)C(C)NS(=O)(=O)c4ccc(C)cc4)cc3n2)cc1 (centres undefined),188.6
Cc1ccc(-c2nc(C(=O)Nc3cc(C)on3)c3n2CCCCC3)cc1,-109.6*
COc1ccc(CC(=O)N2CCN(c3ncnc4ccc(N(C)C)cc34)CC2)cc1,-33.9
c1ccc(Cc2n[nH]c(Cn3cncn3)n2)cc1,-8.1
COc1ccc(-c2c(N)n[nH]c2C)cc1OC,-13.8
c1ccc(CNc2nc(N3CCOCC3)nc(N3CCOCC3)n2)cc1,-82.5*
O=C(Nc1ccccc1)c1cc2n(n1)CCN(C(=O)CCN1CCCCO1)C2,3.7
Cc1ccc(-c2nc(C)c(CCNC(=O)C(=O)Nc3ccc(F)cc3)s2)cc1,162.9
Brc1ccc(CSC2=NCN(Cc3cccnc3)CN2)cc1,9.3
COc1ccccc1-c1nc(Cn2nnc(C(=O)Nc3ccc(F)c(F)c3)c2C)c(C)o1,-4.5
COc1ccc(O)c(C2=Nc3ccccc3N=C(c3ccccc3)C2)c1,166.9
COc1ccnc(N2CCCC(CO)(Cc3ccc(F)cc3)C2)n1 (centres undefined),-55.8
Cc1ccc(CNC(=O)Cn2ncc3c(N4CCCC4)ncnc32)cc1,44.3
Cc1cc(C)n(-c2c(Cl)cc(C(F)(F)F)cc2Cl)n1,34.8
Cc1ccc(-c2coc(-c3ccc(NS(=O)(=O)c4ccc(C(C)(C)C)cc4)cc3)n2)c(C)c1,-37.7
COc1ccccc1-c1ccc(NC(C)c2cnn(C)c2)nn1 (centres undefined),2.8
SMILES,Tg IFNy HTS
O=C1CCCN1CC1CN(C(=O)c2ccccn2)Cc2nccn2C1 (centres undefined),-98.4*
Cc1cc(CC(=O)N2CCCn3nc(C(=O)Nc4ccccc4)cc3C2)on1,19.1
COc1ccc(S(=O)(=O)N2CCc3nc(-c4cccc(OC)c4)sc3C2)cc1,-9.3
COc1ncccc1-c1cccc(-c2nnc(C)s2)c1,-94.4*
O=c1cc(CSc2nc3ccccc3o2)[nH]c2nc3ccccc3n12,-97.2*
CCc1ccc(-c2noc(-c3c(O)c4ccc(F)cc4n(C)c3=O)n2)cc1,32.2
O=C(c1ccc2c(=O)n(CCC3=CCCCC3)c(=S)[nH]c2c1)N1CCC(O)(c2cccc(C(F)(F)F)c2)CC1,11.4
CC1c2ncc(CNC(=O)C3CC3)n2CCN1Cc1ccccn1 (centres undefined),11.3
C[C@]12CC[C@@H]3c4ccc(O)cc4CC[C@H]3[C@@H]1C[C@@H](O)[C@@H]2O,16.6
COc1ccc2c(CN(C)C(C)c3nc(C)sc3C)[nH]nc2c1 (centres undefined),-7.4
CCc1nnc(NC(=O)C(=O)N(C)C2Cc3ccccc3C2)s1,-3.2
COC(=O)c1ccc(-c2nc3nnc(C)n3[nH]2)cc1,57.1
CSc1nnc(-c2ccccc2)n1C,31.3
CCn1c(C2CCCN(c3nc4ccccc4s3)C2)nn(C)c1=O (centres undefined),6.0
CN(C)C1CCN(C(=O)c2cnc(-c3noc4cc(-c5ccccc5)ccc34)s2)CC1,-12.1
CO[C@H]1CCN(c2ncccn2)C[C@@H]1Cc1cccc(C)c1,-9.4
COc1ccc(C(=O)NCCc2csc(-c3ccc(Cl)cc3)n2)cc1,-57.5
CN(C)CCOCC12CCCOC1CCN(C(=O)N(C)C)C2 (centres undefined),2.4
Cc1nc(OCC(=O)Nc2ccc(Cl)c(Cl)c2)c2ccccc2n1,0.8
COc1ccc(-c2nc3c(s2)CN(S(=O)(=O)c2ccc(C(C)(C)C)cc2)CC3)cc1,-0.7
Cc1cc(C)n(Cc2nc(-c3ccc(NC(=O)/C=C/c4ccccc4)cc3)oc2C)n1,-42.7
CCN1c2cc(C)ccc2-n2cccc2C12CCN(C(=O)Nc1ccc(F)cc1)CC2,-95.9*
Cc1cc(C)c(S(=O)(=O)N2CCc3nc(-c4ccccc4)sc3C2)cc1C,-89.2*
CN1CC2(CCCN(C(=O)c3ccc(Cn4cccn4)o3)CC2)OC1=O (centres undefined),-5.6
